# Assay results taken from PubChem BioAssay (Tox21).
# A number with no mark means an inactive call. Inconclusive results are not listed. Where a call stands in place of a potency, no number is given. The source made the active and inactive calls. Unless noted, calls come from the whole dose curve; as a rule, active = well fitted curve in the direction sought with a large enough effect in the repeat runs; inconclusive = weak or mixed curves; inactive = no such curve, though single readings can be large; an effect the other way counts as inactive or inconclusive.
# Key:
# [1] = qHTS assay to identify small molecule antagonists of the TGF-beta/Smad signaling pathway - cell viability counter screen (AID 1346824); note: nearly all actives have a fitted effect of over 50% in size; note: potency is the fitted concentration of half-maximal effect
# How it was run: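 SBE-bla HEK 293T cells, incubated overnight, then compound plus 0.25 ng/mL TGF-beta1 (stock added) for 5 hr at 37 C. Viability was read in the same wells by CellTiter-Glo luminescence after 30 min at room temperature.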
# [2] = qHTS assay to identify small molecule agonists of the TGF-beta/Smad signaling pathway - cell viability counter screen (AID 1346829); note: nearly all actives have a fitted effect of over 45% in size; note: potency is the fitted concentration of half-maximal effect
# How it was run: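 SBE-bla HEK 293T cells plated overnight, compound exposure 5 hr at 37 C. Viability read in the same wells by CellTiter-Glo luminescence after 30 min at room temperature, following the beta-lactamase read.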
# [3] = qHTS assay to identify small molecule agonists of the TGF-beta/Smad signaling pathway (AID 1346859; active = well fitted activation curve with a large enough effect in the signal ratio in the repeat runs, not every such curve was filed as active; the % refers to the signal ratio; note: series mostly up to about 77 µM)
# How it was run: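 Dual-wavelength fluorescence (460/530 nm emission) quantified beta-lactamase expression under the Smad binding element in HEK 293T cells following 5 hr compound treatment at 37 C.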
# [4] = target: Thyrotropin-releasing hormone receptor (Homo sapiens) (UniProt P34981); assay: qHTS assay to identify small molecule antagonists of the thyrotropin-releasing hormone receptor (TRHR) signaling pathway (AID 1346877; active = well fitted inhibition curve with a large enough effect in the repeat runs, not every such curve was filed as active; note: series mostly up to about 51 µM)
# Sequence of Thyrotropin-releasing hormone receptor (Homo sapiens) (P34981 whole entry, looked up): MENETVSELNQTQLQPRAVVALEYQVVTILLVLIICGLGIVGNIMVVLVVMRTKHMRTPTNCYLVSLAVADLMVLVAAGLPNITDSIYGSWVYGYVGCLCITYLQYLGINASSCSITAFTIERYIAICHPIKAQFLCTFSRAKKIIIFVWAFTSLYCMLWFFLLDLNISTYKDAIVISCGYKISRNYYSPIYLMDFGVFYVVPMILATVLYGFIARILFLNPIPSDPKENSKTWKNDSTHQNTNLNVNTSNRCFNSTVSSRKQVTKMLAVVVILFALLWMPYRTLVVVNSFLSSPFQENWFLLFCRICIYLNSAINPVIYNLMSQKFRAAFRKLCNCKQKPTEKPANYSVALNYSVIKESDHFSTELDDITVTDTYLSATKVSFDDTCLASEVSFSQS
# How it was run: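 In this cell-based calcium flux format, HEK293 cells expressing TRHR received test compound for 5 min before the agonist TRH (1 nM final). Dye loading lasted 2 h at 37 °C.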
# [5] = target: Thyrotropin-releasing hormone receptor (Homo sapiens) (UniProt P34981); assay: qHTS assay to identify small molecule agonists of the thyrotropin-releasing hormone receptor (TRHR) signaling pathway (AID 1346891; calls by dose curve; note: series mostly up to about 58 µM)
# How it was run: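 Kinetic fluorescence (3 min, 1 s intervals) reported intracellular calcium after compound transfer onto TRHR-Hek293 cells pre-loaded with dye for 2 h at 37 °C.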
# [6] = Human pregnane X receptor (PXR) small molecule agonists, qHTS cell viability counter screen (AID 1346977); note: nearly all actives have a fitted effect of over 50% in size; note: potency is the fitted concentration of half-maximal effect
# How it was run: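 HepG2 cells stably carrying the PXR-Luc reporter are cultured with 5% charcoal-stripped FBS and treated with compounds for 24hr. CellTiter-Fluor is added at 23hr and fluorescence is read after 1hr.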
# [7] = Caspase-3/7 induction in HepG2 cells by small molecules, qHTS assay (AID 1346978); note: nearly all actives have a fitted effect of over 15% in size; note: potency is the fitted concentration of half-maximal effect
# How it was run: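 Wild-type HepG2 cells, 2,000/well, settled 5 hr at 37 C and 5% CO2, then compound-treated for 17 hr; caspase-3/7 activity read by luminescent Caspase-Glo 3/7 after 30 min at room temperature.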
# [8] = Caspase-3/7 induction in CHO-K1 cells by small molecules, qHTS assay (AID 1346980); note: nearly all actives have a fitted effect of over 15% in size; note: potency is the fitted concentration of half-maximal effect
# How it was run: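 Wild-type CHO-K1 cells exposed to compounds for 17hr at 37 C, 5% CO2. Caspase-3/7 activity then measured by Caspase-Glo 3/7 luminescence after 30min at room temperature.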
# [9] = Caspase-3/7 induction in HepG2 cells by small molecules, qHTS cell viability counter screen (AID 1346981); note: nearly all actives have a fitted effect of over 30% in size; note: potency is the fitted concentration of half-maximal effect
# How it was run: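 Counter screen for cytotoxicity: HepG2 exposed 16 hr to compounds, then CellTiter-Fluor viability signal (fluorescence, 1 hr reagent incubation).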
# [10] = target: Nuclear receptor subfamily 1 group I member 2 (Homo sapiens) (UniProt O75469); assay: Human pregnane X receptor (PXR) small molecule agonists, qHTS assay (AID 1346982); note: nearly all actives have a fitted effect of over 35% in size; note: potency is the fitted concentration of half-maximal effect
# Sequence of Nuclear receptor subfamily 1 group I member 2 (Homo sapiens) (O75469 whole entry, looked up): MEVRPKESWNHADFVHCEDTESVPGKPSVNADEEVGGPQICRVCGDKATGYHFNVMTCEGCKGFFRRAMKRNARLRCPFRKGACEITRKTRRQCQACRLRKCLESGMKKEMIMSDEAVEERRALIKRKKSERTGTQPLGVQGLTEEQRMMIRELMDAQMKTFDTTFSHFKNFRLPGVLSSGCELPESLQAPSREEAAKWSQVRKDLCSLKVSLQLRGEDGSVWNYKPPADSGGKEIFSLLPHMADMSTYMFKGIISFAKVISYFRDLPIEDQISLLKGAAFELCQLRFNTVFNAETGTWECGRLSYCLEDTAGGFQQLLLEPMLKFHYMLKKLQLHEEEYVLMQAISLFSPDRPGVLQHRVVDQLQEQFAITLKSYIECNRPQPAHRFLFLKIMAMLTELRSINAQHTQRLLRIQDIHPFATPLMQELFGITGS
# How it was run: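 Luminescence (ONE-Glo, 30 min RT) after 24 hr compound exposure of PXR-Luc HepG2 cells; cells rested 5 hr post-plating in 5% charcoal-stripped FBS medium.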
# [11] = target: Cytochrome P450 2D6 (Homo sapiens) (UniProt P10635); assay: Cytochrome P450 Family 2 Subfamily D Member 6 (CYP2D6) small molecule antagonists: luciferase reporter qHTS assay (AID 1671196); note: nearly all actives have a fitted effect of over 50% in size; note: potency is the fitted concentration of half-maximal effect
# Sequence of Cytochrome P450 2D6 (Homo sapiens) (P10635 whole entry, looked up): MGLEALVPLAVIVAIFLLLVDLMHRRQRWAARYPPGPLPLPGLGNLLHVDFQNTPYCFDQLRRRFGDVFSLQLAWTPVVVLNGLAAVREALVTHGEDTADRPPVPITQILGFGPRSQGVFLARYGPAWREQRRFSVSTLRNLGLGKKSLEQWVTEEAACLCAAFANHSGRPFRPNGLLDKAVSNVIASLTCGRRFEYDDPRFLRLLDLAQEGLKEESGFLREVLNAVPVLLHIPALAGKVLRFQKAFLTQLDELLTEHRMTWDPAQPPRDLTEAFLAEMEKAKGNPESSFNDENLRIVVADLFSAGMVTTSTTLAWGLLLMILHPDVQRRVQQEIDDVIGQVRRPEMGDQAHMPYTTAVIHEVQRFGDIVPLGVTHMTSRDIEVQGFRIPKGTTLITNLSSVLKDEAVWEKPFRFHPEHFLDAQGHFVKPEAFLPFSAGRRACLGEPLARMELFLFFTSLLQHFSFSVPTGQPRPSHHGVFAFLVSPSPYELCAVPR
# How it was run: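 Inhibition of CYP2D6 was gauged by loss of luminescence, since light produced tracks the luciferin generated from a proluciferin substrate. A 10 min room-temperature preincubation preceded 1 h NADPH-supported turnover.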
# [12] = target: Cytochrome P450 2C19 (Homo sapiens) (UniProt P33261); assay: Cytochrome P450 Family 2 Subfamily C Member 19 (CYP2C19) small molecule antagonists: luciferase reporter qHTS assay (AID 1671197); note: nearly all actives have a fitted effect of over 65% in size; note: potency is the fitted concentration of half-maximal effect
# Sequence of Cytochrome P450 2C19 (Homo sapiens) (P33261 whole entry, looked up): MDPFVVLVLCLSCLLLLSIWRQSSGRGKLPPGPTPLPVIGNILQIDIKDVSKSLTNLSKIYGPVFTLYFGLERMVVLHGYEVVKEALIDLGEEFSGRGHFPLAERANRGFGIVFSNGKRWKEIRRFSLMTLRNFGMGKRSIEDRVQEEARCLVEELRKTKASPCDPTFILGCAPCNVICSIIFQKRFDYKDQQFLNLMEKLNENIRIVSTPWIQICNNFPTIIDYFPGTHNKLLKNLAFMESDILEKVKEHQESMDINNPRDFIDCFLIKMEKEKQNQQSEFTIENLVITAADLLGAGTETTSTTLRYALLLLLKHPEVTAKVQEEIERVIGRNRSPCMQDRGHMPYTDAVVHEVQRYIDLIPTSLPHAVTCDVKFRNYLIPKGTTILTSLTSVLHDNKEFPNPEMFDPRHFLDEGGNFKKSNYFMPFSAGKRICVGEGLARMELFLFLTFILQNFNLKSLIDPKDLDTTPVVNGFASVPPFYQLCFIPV
# How it was run: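 P450-Glo CYP2C19 system: enzyme-substrate mix with compound 10 min at room temperature, then NADPH regeneration solution, 1 h at 37C. Proluciferin-to-luciferin conversion detected by luminescence after 20 min with detection reagent; ketoconazole as positive control.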
# [13] = target: Cytochrome P450 2C9 (Homo sapiens) (UniProt P11712); assay: Cytochrome P450 Family 2 Subfamily C Member 9 (CYP2C9) small molecule antagonists: luciferase reporter qHTS assay (AID 1671198); note: nearly all actives have a fitted effect of over 50% in size; note: potency is the fitted concentration of half-maximal effect
# Sequence of Cytochrome P450 2C9 (Homo sapiens) (P11712 whole entry, looked up): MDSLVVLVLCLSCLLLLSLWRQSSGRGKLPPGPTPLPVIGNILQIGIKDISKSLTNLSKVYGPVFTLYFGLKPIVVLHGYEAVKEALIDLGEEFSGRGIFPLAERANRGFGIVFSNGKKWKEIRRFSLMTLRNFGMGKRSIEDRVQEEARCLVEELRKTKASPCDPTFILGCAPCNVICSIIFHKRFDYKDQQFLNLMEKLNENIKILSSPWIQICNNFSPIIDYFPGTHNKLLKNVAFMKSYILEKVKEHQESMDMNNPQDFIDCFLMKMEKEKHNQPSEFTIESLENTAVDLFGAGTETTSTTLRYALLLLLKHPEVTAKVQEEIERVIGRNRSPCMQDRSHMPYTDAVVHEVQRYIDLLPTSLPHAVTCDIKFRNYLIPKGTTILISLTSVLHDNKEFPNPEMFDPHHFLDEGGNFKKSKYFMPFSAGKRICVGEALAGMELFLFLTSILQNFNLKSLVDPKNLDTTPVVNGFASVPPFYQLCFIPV
# How it was run: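 P450-Glo proluciferin substrate with CYP2C9 enzyme; 10 min RT preincubation, then NADPH regeneration 1 h at 37C; luciferin detection reagent 20 min RT, luminescence in relative luminescence units.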
# [14] = target: Cytochrome P450 1A2 (Homo sapiens) (UniProt P05177); assay: Cytochrome P450 Family 1 Subfamily A Member 2 (CYP1A2) small molecule antagonists: luciferase reporter qHTS assay (AID 1671199); note: nearly all actives have a fitted effect of over 50% in size; note: potency is the fitted concentration of half-maximal effect
# Sequence of Cytochrome P450 1A2 (Homo sapiens) (P05177 whole entry, looked up): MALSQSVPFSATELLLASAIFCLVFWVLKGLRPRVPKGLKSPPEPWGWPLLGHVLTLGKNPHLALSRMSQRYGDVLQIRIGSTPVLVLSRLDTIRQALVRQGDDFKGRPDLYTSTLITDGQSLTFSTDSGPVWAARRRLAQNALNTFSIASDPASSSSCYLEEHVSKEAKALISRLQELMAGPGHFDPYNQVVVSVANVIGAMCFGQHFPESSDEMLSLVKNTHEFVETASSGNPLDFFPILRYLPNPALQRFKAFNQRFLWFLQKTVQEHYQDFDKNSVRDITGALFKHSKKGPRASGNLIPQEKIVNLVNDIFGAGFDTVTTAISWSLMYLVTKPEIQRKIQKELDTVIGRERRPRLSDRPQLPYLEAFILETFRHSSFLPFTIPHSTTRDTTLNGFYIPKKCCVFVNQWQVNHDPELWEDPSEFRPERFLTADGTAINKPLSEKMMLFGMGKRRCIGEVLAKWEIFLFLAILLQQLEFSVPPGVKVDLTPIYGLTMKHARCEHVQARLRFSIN
# How it was run: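 Signal from luciferin formed by CYP1A2 from a proluciferin substrate is read as luminescence, expressed in relative luminescence units. Compounds sit with enzyme 10 min, NADPH-driven reaction runs 1 h, all at room temperature.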
# [15] = qHTS assay to identify small molecule agonists of the progesterone receptor (PR) signaling pathway - cell viability counter screen (AID 1346799; calls by dose curve; note: nearly all actives have a fitted effect of over 45% in size; note: potency is the fitted concentration of half-maximal effect)
# How it was run: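 Viability was scored by ATP luminescence (CellTiter-Glo, 30 min, room temperature) in the same wells used for the reporter readout, after 16 hr compound exposure of PR-UAS-bla HEK293T cells.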
# [16] = Caspase-3/7 induction in CHO-K1 cells by small molecules, qHTS cell viability counter screen (AID 1346979); note: nearly all actives have a fitted effect of over 35% in size; note: potency is the fitted concentration of half-maximal effect
# How it was run: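 Seeding: 1,500 CHO-K1 cells/well. Rest: 5hr, 37C. Treatment: compounds in DMSO, 16hr. Read: CellTiter-Fluor, 1hr, fluorescence.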
# [17] = target: Voltage-gated inwardly rectifying potassium channel KCNH2 (Homo sapiens) (UniProt Q12809); assay: Human Ether-a-go-go-Related Gene (hERG) channel small molecule antagonists: fluorescence cell-based qHTS assay (AID 1671200); note: nearly all actives have a fitted effect of over 50% in size; note: potency is the fitted concentration of half-maximal effect
# Sequence of Voltage-gated inwardly rectifying potassium channel KCNH2 (Homo sapiens) (Q12809 whole entry, looked up): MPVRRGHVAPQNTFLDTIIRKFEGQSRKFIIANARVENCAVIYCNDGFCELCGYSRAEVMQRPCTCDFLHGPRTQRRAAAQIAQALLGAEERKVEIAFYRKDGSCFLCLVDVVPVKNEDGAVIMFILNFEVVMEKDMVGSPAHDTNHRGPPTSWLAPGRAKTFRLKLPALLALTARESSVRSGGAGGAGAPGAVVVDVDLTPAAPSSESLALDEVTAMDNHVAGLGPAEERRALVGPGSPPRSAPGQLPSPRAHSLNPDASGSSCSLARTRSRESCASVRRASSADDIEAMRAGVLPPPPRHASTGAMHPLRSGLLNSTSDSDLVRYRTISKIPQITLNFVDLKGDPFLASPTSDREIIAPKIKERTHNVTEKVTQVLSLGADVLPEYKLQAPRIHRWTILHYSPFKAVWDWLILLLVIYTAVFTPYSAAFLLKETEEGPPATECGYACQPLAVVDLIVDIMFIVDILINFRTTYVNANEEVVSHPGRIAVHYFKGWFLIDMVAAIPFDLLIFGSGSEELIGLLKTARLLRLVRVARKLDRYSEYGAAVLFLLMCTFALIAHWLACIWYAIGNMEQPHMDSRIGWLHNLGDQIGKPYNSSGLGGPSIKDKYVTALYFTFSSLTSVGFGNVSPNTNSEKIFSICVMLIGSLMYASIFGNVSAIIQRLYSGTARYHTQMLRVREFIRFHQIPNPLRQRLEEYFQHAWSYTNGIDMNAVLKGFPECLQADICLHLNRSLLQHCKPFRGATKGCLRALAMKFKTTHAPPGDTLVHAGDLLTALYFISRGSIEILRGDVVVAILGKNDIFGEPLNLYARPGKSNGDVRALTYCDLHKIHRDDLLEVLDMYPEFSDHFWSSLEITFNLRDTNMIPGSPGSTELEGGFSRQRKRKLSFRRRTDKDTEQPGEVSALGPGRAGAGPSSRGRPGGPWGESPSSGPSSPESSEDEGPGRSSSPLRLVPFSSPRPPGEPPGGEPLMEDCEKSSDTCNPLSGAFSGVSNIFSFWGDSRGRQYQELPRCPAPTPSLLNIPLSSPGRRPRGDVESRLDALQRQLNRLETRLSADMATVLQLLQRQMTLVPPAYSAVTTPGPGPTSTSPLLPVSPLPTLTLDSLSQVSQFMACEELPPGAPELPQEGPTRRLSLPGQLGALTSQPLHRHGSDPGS
# How it was run: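 First, 1000 cells per well are seeded and cultured overnight at 37 C. Next, FluxOR II dye is loaded for 1 h at room temperature, protected from light. After 10 more minutes, stimulus is added and fluorescence is read.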
# [18] = target: Nuclear receptor subfamily 1 group I member 2 (Rattus norvegicus) (UniProt Q9R1A7); assay: Rat pregnane X receptor (rPXR) activation by small molecules, qHTS assay (AID 1346983); settings: rPXR luciferase reporter cells, One-Glo luminescence, 24 h; max activation: hits give high values; note: potency is the fitted concentration of half-maximal effect; nearly all actives have a fitted effect of over 20% in size
# Sequence of Nuclear receptor subfamily 1 group I member 2 (Rattus norvegicus) (Q9R1A7 whole entry, looked up): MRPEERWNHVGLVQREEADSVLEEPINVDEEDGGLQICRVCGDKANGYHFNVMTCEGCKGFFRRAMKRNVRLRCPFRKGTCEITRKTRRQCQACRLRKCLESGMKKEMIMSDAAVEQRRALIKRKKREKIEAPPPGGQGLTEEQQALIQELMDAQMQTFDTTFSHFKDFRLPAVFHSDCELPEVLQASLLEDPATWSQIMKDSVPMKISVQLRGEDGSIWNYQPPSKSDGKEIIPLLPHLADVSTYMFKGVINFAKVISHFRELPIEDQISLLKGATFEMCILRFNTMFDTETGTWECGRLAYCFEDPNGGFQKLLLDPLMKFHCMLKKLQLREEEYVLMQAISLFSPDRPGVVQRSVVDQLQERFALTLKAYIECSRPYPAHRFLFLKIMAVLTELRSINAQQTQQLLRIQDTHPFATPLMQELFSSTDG
# How it was run: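 Cell-based rPXR activation assay: rPXR cells, 2,000 per well, rested 5hr at 37 C, then exposed to compounds in DMSO for 24 hr at 37 C. Luciferase activity read by One-Glo luminescence after 30 min at room temperature.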
# [19] = target: Nuclear receptor subfamily 1 group I member 2 (Homo sapiens) (UniProt O75469); assay: Human pregnane X receptor (PXR) activation by small molecules, qHTS assay (AID 1346985); note: potency is the fitted concentration of half-maximal effect; nearly all actives have a fitted effect of over 40% in size
# How it was run: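 DPX-2 cells (HepG2 co-transfected with a PXR response element and a CYP3A4-promoter luciferase construct) were seeded at 2,000 per well, rested 5 hr at 37C, then exposed to DMSO-dissolved compounds for 24 hr. Activation was read as luciferase luminescence.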
Structure (SMILES),Potency [1],Potency [2],outcome [3],Potency [4],Potency [5],Potency [6],Potency [7],Potency [8],Potency [9],Potency [10],Potency [11],Potency [12],Potency [13],Potency [14],Potency [15],Potency [16],Potency [17],Potency [18],Potency [19]
Nc1ccc(F)c([N+](=O)[O-])c1,inactive,inactive,inactive,inactive,inactive,inactive,inactive,inactive,inactive,inactive,inactive,89.4 µM (active),,,,,,,
CN1CCN(CCCN2c3ccccc3Sc3ccc(Cl)cc32)CC1,inactive,inactive,inactive,,,,inactive,inactive,,,0.275 µM (active),,inactive,2.57 µM (active),,,,,
CC/C=C(\C)C=O,,,inactive,inactive,inactive,inactive,inactive,inactive,inactive,inactive,inactive,inactive,inactive,39.9 µM (active),inactive,inactive,inactive,,
CCOC(=O)[C@H](O)[C@@H](O)C(=O)OCC,,,inactive,inactive,inactive,inactive,inactive,inactive,inactive,inactive,inactive,inactive,inactive,,inactive,inactive,inactive,,
c1ccc(-c2ccccc2-c2ccccc2)cc1,inactive,inactive,inactive,inactive,inactive,,inactive,,inactive,61.1 µM (active),inactive,20 µM (active),22.4 µM (active),3.17 µM (active),,,,,
CCc1c(C)cc(N)c(CC)c1N,,,inactive,inactive,inactive,inactive,inactive,inactive,inactive,24.3 µM (active),4.48 µM (active),14.2 µM (active),28.3 µM (active),20 µM (active),inactive,inactive,inactive,,
CC(C)=NNC(N)=S,inactive,inactive,inactive,inactive,inactive,inactive,inactive,inactive,inactive,,,,,71 µM (active),,,inactive,,
Cc1ccc(Cl)c(N)c1Cl,inactive,inactive,inactive,,,,inactive,inactive,inactive,,,inactive,inactive,,,,inactive,,
Cc1ccc(C=O)cc1,,inactive,inactive,inactive,inactive,inactive,inactive,inactive,inactive,inactive,inactive,inactive,inactive,inactive,inactive,,,,
Cc1cc(F)ccc1-c1cc(N2CC[C@@H](O)[C@H]2CO)ncc1N(C)C(=O)C(C)(C)c1cc(C(F)(F)F)cc(C(F)(F)F)c1,inactive,inactive,,inactive,inactive,38 µM (active),38 µM (active),38 µM (active),38 µM (active),17 µM (active),,27.8 µM (active),22.1 µM (active),,,24 µM (active),inactive,,
O=C(N[C@H](CO)[C@H](O)c1ccc([N+](=O)[O-])cc1)C(Cl)Cl,inactive,inactive,inactive,,,inactive,inactive,inactive,,,,,,,,inactive,,,
CSc1nnc(C(C)(C)C)c(=O)[nH]1,inactive,inactive,inactive,inactive,inactive,inactive,inactive,inactive,inactive,inactive,,inactive,35.6 µM (active),inactive,,,inactive,,
CN(C[C@@H](CC[N+]12CCC(C3CCCCC3)(CC1)CC2)c1ccc(Cl)c(Cl)c1)C(=O)c1cc(C(F)(F)F)cc(C(F)(F)F)c1,inactive,,,inactive,inactive,,inactive,inactive,68.6 µM (active),inactive,15.9 µM (active),5.64 µM (active),39.9 µM (active),71 µM (active),13.7 µM (active),61.1 µM (active),inactive,,
CCC1(C)C(=O)N(Cl)C(=O)N1Cl (stereo not given),,,inactive,inactive,inactive,inactive,inactive,inactive,inactive,inactive,,inactive,,inactive,inactive,inactive,inactive,,
O=C(CCCCCCCCc1cccnc1)N1CCC(C=C(c2ccccc2)c2ccccc2)CC1,54.9 µM (active),,,inactive,inactive,,inactive,inactive,inactive,5.45 µM (active),inactive,,0.633 µM (active),,30.6 µM (active),,6.92 µM (active),,
C=C1C(CCl)(CCl)C2(Cl)C(Cl)C(Cl)C1(Cl)C2(Cl)Cl (stereo not given),inactive,54.3 µM (active),inactive,inactive,inactive,,,48 µM (active),,8.53 µM (active),44.3 µM (active),1.76 µM (active),15.7 µM (active),,,,43.1 µM (active),11.2 µM (active),15.8 µM (active)
